In PubChem BioAssay (EPA / NIEHS) one finds outcome and AC50 data, which are given here for 9 compounds.

Assay [1] is described as follows: ATG_TAL_CIS: Attagene CIS-FACTORIAL HepG2 Assay for human TAL Basal Promoter (AID 2282966; active means hit-call score of the fitted dose curve at least 0.9, where 1 is the maximum; inactive means score below 0.9;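 further: background control endpoint measuring basal TAL promoter reporter mRNA not a specific factor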). Particulars: HepG2 Attagene cis-factorial TAL promoter reporter; actives raise or lower the signal. A digest of the protocol: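 HepG2 cells were transiently transfected with promoter-driven multiplexed reporter units and dosed for 24 h. Reporter mRNA was measured by RT-PCR with capillary electrophoresis fluorescence; bidirectional fits used DMSO as baseline, serving as a background control.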

Assay [2] in a line: ATG_TGFb_CIS: Attagene CIS-FACTORIAL HepG2 Assay for human Transforming Growth Factor (TGF) (AID 2282967; active means hit-call score of the fitted dose curve at least 0.9, where 1 is the maximum; inactive means score below 0.9). Particulars: HepG2 Attagene CIS TGFb reporter, mRNA transcription; actives raise or lower the signal. An outline of the steps: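 HepG2 cells transiently transfected with cis-promoter-driven multiple reporter units measure endogenous TF activity; reporter mRNA quantified at 24 h by RT-PCR, FAM labeling, HpaI digestion and capillary electrophoresis. Bidirectional fit vs DMSO.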

The nature of assay [3]: ATG_VDRE_CIS: Attagene CIS-FACTORIAL HepG2 Assay for human Vitamin D Receptor Element (VDRE) (AID 2282968; active means hit-call score of the fitted dose curve at least 0.9, where 1 is the maximum; inactive means score below 0.9). Particulars: HepG2 VDRE cis-reporter transcription, actives raise or lower the signal. A digest of the protocol:
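RT-PCR/CE readout of reporter mRNA; HepG2, transient transfection, 24 h dosing; DMSO baseline; bidirectional analysis.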

For assay [4], the target named is Nuclear receptor subfamily 1 group I member 3 (Homo sapiens) (UniProt Q14994). As to the kind of experiment: ATG_CAR_TRANS: Attagene TRANS-FACTORIAL HepG2 Assay for human Constitutive Androstane Receptor (CAR) (AID 2282969).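 Further: activators raise reporter mRNA above DMSO so AC50 marks induction.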 Particulars: HepG2 Attagene TRANS-FACTORIAL CAR reporter. An outline of the steps:
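HepG2 cells transiently transfected with multiplexed GAL4-UAS reporter units expressing chimeric NR-Gal4 proteins; compound exposure 24 h. Reporter mRNA measured by RT-PCR, 6-FAM labelling, HpaI digestion and capillary electrophoresis; gain-of-signal fitted against DMSO baseline.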

The target in assay [5] is Estrogen receptor (Homo sapiens) (UniProt P03372). As to the kind of experiment: ATG_ERa_TRANS: Attagene TRANS-FACTORIAL HepG2 Assay for human Estrogen Receptor alpha (ERa) (AID 2282970). Particulars: HepG2 Attagene TRANS ERa GAL4 reporter, mRNA. A digest of the protocol:
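HepG2 cells transiently transfected with multiplexed GAL4-UAS reporter units; ERa activity read via exogenous chimeric NR-Gal4 protein. After 24 hour compound exposure, reporter mRNA measured by RT-PCR with 6-FAM labelling and capillary electrophoresis; gain-of-signal fitted relative to DMSO.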

Assay [6] addresses X-box-binding protein 1 (Homo sapiens) (UniProt P17861). Briefly: ATG_Xbp1_CIS: Attagene CIS-FACTORIAL HepG2 Assay for human X-box Binding Protein 1 (XBP1) (AID 2282972; active means hit-call score of the fitted dose curve at least 0.9, where 1 is the maximum; inactive means score below 0.9). Particulars: HepG2 XBP1 cis-element reporter, Attagene multiplex; actives raise or lower the signal. An outline of the steps:
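HepG2 cells transiently transfected with multiple cis-element reporter units report endogenous TF activity; 24 h exposure, then reporter mRNA measured by RT-PCR, 6-FAM labelling, HpaI digestion and capillary electrophoresis. Bidirectional fitting versus DMSO.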

Assay [7] in a line: ATG_GAL4_TRANS: Attagene TRANS-FACTORIAL HepG2 Assay for GAL4 (Internal Marker) (AID 2282976). Particulars: HepG2 Attagene TRANS GAL4 internal marker reporter. An outline of the steps:
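HepG2 cells transiently transfected with multiplexed GAL4-UAS reporter constructs were dosed for 24 h. Reporter mRNA was measured by RT-PCR, 6-FAM primer extension, HpaI digestion and capillary electrophoresis, and gain of signal was fitted relative to DMSO.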

Assay [8] concerns the target Hepatocyte nuclear factor 4-alpha (Homo sapiens) (UniProt P41235). As to the kind of experiment: ATG_HNF4a_TRANS: Attagene TRANS-FACTORIAL HepG2 Assay for human Hepatocyte Nuclear Factor 4 alpha (HNF4a) (AID 2282982). The following applies: HepG2 HNF4a transactivation reporter, mRNA readout. A digest of the protocol: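 Cells used were human HepG2, transiently carrying GAL4-UAS reporter units read out against exogenous NR-GAL4 chimeras. Reporter transcript levels after 24 h dosing were quantified by fluorescent RT-PCR and capillary electrophoresis.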

Assay [9] can be described thus: ATG_M_06_TRANS: Attagene TRANS-FACTORIAL HepG2 Assay for M06 Transcription Factor (Internal Marker) (AID 2282983). Particulars: HepG2 Attagene TRANS M06 internal marker reporter. A digest of the protocol: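 HepG2 cells transiently transfected with multiplexed GAL4-UAS reporter transcription units; after 24 h compound exposure, reporter mRNA measured by RT-PCR, FAM-labelled primer extension, HpaI digestion and capillary electrophoresis. Gain-of-signal fitted versus DMSO baseline; background control readout.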

The nature of assay [10]: ATG_M_32_TRANS: Attagene TRANS-FACTORIAL HepG2 Assay for M32 Transcription Factor (Internal Marker) (AID 2282984). The following applies: HepG2 Attagene TRANS M32 internal marker reporter. An outline of the steps:
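Human hepatoma HepG2, transient MRTU transfection, 24 h treatment. RNA → RT-PCR → fluorescent primer extension → HpaI digest (2 h, 37 C) → CE. Positive-direction fit vs DMSO.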

For assay [11], the target named is Nuclear receptor subfamily 4 group A member 2 (Homo sapiens) (UniProt P43354). Briefly: ATG_NURR1_TRANS: Attagene TRANS-FACTORIAL HepG2 Assay for human Nuclear Receptor Related Protein 1 (NURR1) (AID 2282985). The following applies: HepG2 Attagene TRANS reporter, mRNA readout. An outline of the steps: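 After 24 h chemical dosing, total RNA from transiently transfected HepG2 cells was reverse-transcribed and reporter cDNA PCR-amplified, FAM-labelled and analysed by capillary electrophoresis. Activity fitted in positive direction, DMSO as negative control.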

Assay [12] has as its target Transcriptional activator Myb (Homo sapiens) (UniProt P10242). As to the kind of experiment: ATG_Myb_CIS: Attagene CIS-FACTORIAL HepG2 Assay for human Myeloblastosis (Myb) Proto-Oncogene Transcription Factor (AID 2282986; active means hit-call score of the fitted dose curve at least 0.9, where 1 is the maximum; inactive means score below 0.9). The following applies: HepG2 Attagene CIS-FACTORIAL Myb reporter transcription; actives raise or lower the signal. A digest of the protocol: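 Steps: transfect HepG2 with cis-regulated reporter units; dose with chemical for 24 h; isolate RNA, reverse-transcribe, PCR-amplify and FAM-label reporter sequences; digest with HpaI; resolve by capillary electrophoresis. Activity fitted in both directions relative to DMSO.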

Assay [13] has as its target Nuclear respiratory factor 1 (Homo sapiens) (UniProt Q16656). Briefly: ATG_NRF1_CIS: Attagene CIS-FACTORIAL HepG2 Assay for human Nuclear Respiratory Factor 1 (NRF1) Orphan Gene (AID 2282987; active means hit-call score of the fitted dose curve at least 0.9, where 1 is the maximum; inactive means score below 0.9). Particulars: HepG2 NRF1 cis-element reporter, Attagene multiplex; actives raise or lower the signal. An outline of the steps:
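Fluorescence intensity of labelled reporter cDNA fragments, resolved by capillary electrophoresis, served as readout for NRF1 cis-element activity. Transiently transfected HepG2 cells were dosed for 24 hours; activity in either direction was fitted against DMSO negative control.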

Assay [14] has as its target Estrogen-related receptor gamma (Homo sapiens) (UniProt P62508). Briefly: ATG_ERRg_TRANS: Attagene TRANS-FACTORIAL HepG2 Assay for human Estrogen-Related Receptor gamma (ERRg) (AID 2282977).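 Further: hits increase reporter signal over DMSO so potencies reflect activators.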 The following applies: HepG2 Attagene TRANS reporter, ERRg transactivation. An outline of the steps:
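HepG2 cells transiently transfected with multiplexed GAL4-UAS reporter units driven by chimeric NR-Gal4 proteins; 24 h exposure. Reporter mRNA quantified by RT-PCR, fluorescent labelling, HpaI digestion and capillary electrophoresis; gain of signal vs DMSO.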

The target in assay [15] is Glucocorticoid receptor (Homo sapiens) (UniProt P04150). As to the kind of experiment: ATG_GR_TRANS: Attagene TRANS-FACTORIAL HepG2 Assay for human Glucocorticoid Receptor (GR) (AID 2282978).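 Further: activators score as hits since higher reporter transcript over DMSO is fitted.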 The following applies: HepG2 Attagene TRANS GR reporter, mRNA transcription. A digest of the protocol:
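In this trans-factorial format, exogenous NR-GAL4 chimeric proteins in transfected HepG2 cells regulate GAL4-UAS reporter transcription. After 24 h treatment, reporter mRNA induction relative to DMSO is read by RT-PCR and capillary electrophoresis.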

The target of assay [16] is Bile acid receptor (Homo sapiens) (UniProt Q96RI1). As to the kind of experiment: ATG_FXR_TRANS: Attagene TRANS-FACTORIAL HepG2 Assay for Farnesoid X Receptor (FXR) (AID 2282979).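 Further: hits raise reporter mRNA above DMSO so AC50 marks FXR activation.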 Particulars: HepG2 Attagene TRANS FXR-GAL4 reporter transcription. A digest of the protocol:
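HepG2 cells transiently transfected with reporter constructs in which a chimeric FXR-GAL4 protein drives a GAL4-UAS reporter; 24 h compound exposure. Reporter mRNA measured by RT-PCR, FAM labelling, HpaI digestion and capillary electrophoresis; gain-of-signal versus DMSO.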

Assay [17] concerns the target Oxysterols receptor LXR-beta (Homo sapiens) (UniProt P55055). Briefly: ATG_LXRb_TRANS: Attagene TRANS-FACTORIAL HepG2 Assay for human Liver X Receptor beta (LXRb) (AID 2282981). Particulars: HepG2 Attagene TRANS GAL4-LXRb reporter, mRNA. A digest of the protocol:
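In this TRANS format, exogenous chimeric NR-Gal4 protein activity, not endogenous factors, drives reporter expression in transfected human HepG2 cells. Exposure lasted 24 h; reporter mRNA was read by fluorescent capillary electrophoresis.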

Assay [18] concerns the target Oxysterols receptor LXR-alpha (Homo sapiens) (UniProt Q13133). Briefly: ATG_LXRa_TRANS: Attagene TRANS-FACTORIAL HepG2 Assay for human Liver X Receptor alpha (LXRa) (AID 2282980). Particulars: HepG2 Attagene TRANS reporter, LXRa transactivation. A digest of the protocol: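 HepG2 cells were transiently transfected with multiplexed reporter units driven by chimeric LXRa–GAL4 fusion proteins, then dosed for 24 h. Reporter mRNA was quantified by RT-PCR, fluorescent labelling and capillary electrophoresis; gain of signal fitted against DMSO baseline.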

The nature of assay [19]: ATG_M_19_TRANS: Attagene TRANS-FACTORIAL HepG2 Assay for M19 Transcription Factor (Internal Marker) (AID 2282974). Particulars: HepG2 Attagene TRANS-FACTORIAL M19 internal marker reporter. An outline of the steps: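 Cells: human HepG2, transiently transfected with multiplexed reporter transcription units. Exposure: 24 h. Detection: RT-PCR of reporter mRNA with capillary electrophoresis. Analysis: gain-of-signal vs DMSO.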

Inconclusive results are not listed. Activity calls are given as the source filed them. How the source made its calls, unless noted: active means hit-call score of the fitted dose curve at least 0.9, where 1 is the maximum; inconclusive means response in the unintended direction; inactive means score below 0.9.

Sequence of Glucocorticoid receptor (Homo sapiens) (P04150 whole entry, looked up, the tested form may be a part): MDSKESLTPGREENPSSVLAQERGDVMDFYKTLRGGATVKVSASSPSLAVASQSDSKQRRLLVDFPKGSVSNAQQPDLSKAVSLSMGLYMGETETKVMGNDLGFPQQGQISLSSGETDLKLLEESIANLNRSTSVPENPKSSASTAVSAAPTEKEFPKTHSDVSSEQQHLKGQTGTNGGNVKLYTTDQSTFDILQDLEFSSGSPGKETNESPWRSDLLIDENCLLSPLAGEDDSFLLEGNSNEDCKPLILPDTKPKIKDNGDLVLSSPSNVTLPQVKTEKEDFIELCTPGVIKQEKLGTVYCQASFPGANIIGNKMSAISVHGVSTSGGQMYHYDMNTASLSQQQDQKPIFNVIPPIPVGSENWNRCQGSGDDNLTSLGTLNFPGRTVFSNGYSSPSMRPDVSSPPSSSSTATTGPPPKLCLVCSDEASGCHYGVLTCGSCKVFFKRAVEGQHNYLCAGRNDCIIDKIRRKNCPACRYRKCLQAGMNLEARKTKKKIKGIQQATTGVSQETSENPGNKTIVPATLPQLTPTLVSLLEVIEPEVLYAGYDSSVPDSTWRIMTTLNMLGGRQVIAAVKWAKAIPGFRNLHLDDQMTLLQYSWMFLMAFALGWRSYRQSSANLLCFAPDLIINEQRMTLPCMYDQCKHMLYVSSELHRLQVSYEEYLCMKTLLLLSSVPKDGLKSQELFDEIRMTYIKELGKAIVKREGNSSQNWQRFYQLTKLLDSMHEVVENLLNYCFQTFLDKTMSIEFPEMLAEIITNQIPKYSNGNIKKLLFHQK
Sequence of Estrogen receptor (Homo sapiens) (P03372 whole entry, looked up, the tested form may be a part): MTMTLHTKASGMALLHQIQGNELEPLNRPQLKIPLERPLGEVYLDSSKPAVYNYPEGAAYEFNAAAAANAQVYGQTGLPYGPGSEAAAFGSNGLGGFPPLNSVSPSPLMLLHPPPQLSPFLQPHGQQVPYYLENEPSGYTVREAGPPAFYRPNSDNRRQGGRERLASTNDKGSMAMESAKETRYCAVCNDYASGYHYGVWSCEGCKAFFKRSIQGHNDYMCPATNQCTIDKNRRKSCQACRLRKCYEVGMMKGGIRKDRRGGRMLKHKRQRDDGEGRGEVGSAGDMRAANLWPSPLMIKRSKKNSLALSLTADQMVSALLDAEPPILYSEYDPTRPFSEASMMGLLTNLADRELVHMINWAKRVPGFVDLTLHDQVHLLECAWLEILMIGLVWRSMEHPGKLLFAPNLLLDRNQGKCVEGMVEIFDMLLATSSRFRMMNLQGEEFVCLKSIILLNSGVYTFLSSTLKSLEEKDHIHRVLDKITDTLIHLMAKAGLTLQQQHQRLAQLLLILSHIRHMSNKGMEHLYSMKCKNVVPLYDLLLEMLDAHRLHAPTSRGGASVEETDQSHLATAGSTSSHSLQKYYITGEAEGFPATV
Sequence of Nuclear receptor subfamily 1 group I member 3 (Homo sapiens) (Q14994 whole entry, looked up, the tested form may be a part): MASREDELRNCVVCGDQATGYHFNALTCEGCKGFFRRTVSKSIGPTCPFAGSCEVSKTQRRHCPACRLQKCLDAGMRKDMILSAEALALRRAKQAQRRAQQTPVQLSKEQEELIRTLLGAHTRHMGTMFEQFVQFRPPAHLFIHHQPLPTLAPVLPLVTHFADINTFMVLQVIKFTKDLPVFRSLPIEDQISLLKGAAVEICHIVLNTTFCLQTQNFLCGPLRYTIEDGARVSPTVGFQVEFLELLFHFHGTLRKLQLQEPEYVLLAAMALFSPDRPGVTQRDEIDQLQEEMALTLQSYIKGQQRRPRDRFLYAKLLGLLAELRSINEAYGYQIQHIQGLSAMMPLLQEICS
Sequence of Nuclear respiratory factor 1 (Homo sapiens) (Q16656 whole entry, looked up, the tested form may be a part): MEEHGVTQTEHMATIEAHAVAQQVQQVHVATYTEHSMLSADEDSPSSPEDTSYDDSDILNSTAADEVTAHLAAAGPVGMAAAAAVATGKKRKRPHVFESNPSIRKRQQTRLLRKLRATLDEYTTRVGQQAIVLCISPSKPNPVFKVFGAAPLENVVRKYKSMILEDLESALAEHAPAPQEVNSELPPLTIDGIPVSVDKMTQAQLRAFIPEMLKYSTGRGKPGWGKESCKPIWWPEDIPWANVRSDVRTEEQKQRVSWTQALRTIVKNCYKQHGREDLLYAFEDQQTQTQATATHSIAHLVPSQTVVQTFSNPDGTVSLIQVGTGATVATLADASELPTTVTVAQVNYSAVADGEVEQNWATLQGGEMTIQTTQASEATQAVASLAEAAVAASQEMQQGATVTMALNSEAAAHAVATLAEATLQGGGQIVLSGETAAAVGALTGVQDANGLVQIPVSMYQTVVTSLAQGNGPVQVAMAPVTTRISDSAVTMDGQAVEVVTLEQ
Sequence of Transcriptional activator Myb (Homo sapiens) (P10242 whole entry, looked up): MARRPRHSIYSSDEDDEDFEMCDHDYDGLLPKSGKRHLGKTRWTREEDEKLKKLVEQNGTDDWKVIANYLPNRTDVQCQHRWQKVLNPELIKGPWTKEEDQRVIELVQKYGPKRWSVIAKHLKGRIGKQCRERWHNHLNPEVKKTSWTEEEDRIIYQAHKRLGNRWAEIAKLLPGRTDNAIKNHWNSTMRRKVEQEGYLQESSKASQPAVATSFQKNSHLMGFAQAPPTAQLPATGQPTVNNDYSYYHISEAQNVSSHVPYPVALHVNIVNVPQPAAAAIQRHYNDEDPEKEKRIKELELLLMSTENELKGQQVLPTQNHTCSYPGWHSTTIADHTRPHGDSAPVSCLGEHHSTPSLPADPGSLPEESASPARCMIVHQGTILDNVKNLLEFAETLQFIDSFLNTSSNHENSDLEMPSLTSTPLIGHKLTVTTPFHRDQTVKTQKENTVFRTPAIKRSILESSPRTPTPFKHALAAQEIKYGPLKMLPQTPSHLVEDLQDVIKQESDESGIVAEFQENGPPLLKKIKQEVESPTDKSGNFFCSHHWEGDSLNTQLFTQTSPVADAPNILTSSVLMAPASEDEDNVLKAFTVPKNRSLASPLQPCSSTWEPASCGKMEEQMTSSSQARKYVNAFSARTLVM
Sequence of Bile acid receptor (Homo sapiens) (Q96RI1 whole entry, looked up, the tested form may be a part): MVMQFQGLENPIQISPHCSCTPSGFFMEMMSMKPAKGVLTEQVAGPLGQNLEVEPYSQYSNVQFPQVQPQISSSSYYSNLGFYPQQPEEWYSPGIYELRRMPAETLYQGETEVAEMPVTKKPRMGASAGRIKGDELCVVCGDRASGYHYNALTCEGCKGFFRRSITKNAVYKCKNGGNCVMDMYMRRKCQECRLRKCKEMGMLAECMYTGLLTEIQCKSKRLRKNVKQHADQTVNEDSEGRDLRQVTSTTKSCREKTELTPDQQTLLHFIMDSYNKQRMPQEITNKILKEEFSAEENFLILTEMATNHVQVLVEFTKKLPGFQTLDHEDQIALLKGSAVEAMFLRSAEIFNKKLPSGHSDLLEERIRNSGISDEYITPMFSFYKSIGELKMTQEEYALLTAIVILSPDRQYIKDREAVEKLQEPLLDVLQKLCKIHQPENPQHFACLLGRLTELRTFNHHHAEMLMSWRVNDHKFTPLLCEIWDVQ
Sequence of Nuclear receptor subfamily 4 group A member 2 (Homo sapiens) (P43354 whole entry, looked up): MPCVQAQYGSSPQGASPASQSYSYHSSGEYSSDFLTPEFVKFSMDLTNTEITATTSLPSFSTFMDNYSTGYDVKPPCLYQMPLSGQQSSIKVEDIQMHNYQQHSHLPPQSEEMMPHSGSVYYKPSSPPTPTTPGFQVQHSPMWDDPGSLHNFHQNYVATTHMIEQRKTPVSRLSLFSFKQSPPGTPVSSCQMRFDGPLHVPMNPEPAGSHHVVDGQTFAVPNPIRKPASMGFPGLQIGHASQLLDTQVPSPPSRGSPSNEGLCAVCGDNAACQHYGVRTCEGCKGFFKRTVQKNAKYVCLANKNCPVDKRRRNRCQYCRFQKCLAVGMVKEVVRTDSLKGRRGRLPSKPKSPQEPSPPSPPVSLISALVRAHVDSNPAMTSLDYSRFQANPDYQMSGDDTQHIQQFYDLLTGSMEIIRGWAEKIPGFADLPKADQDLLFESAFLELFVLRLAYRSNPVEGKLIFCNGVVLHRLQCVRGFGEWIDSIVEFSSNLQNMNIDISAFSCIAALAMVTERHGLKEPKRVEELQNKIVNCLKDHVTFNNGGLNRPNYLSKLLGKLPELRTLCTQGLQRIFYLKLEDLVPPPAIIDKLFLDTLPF
Sequence of Hepatocyte nuclear factor 4-alpha (Homo sapiens) (P41235 whole entry, looked up, the tested form may be a part): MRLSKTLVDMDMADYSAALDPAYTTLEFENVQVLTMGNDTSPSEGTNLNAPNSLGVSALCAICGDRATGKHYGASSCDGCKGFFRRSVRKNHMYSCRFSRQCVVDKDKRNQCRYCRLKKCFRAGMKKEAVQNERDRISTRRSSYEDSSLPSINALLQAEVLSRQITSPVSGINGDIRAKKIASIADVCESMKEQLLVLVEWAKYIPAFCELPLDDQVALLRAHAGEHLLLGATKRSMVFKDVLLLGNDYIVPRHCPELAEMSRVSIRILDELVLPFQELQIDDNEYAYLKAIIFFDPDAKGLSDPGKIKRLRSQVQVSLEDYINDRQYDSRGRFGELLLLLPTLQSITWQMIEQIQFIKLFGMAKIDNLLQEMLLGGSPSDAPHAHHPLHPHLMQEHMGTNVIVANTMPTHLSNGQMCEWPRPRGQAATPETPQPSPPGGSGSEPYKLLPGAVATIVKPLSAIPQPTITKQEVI
Sequence of Oxysterols receptor LXR-beta (Homo sapiens) (P55055 whole entry, looked up, the tested form may be a part): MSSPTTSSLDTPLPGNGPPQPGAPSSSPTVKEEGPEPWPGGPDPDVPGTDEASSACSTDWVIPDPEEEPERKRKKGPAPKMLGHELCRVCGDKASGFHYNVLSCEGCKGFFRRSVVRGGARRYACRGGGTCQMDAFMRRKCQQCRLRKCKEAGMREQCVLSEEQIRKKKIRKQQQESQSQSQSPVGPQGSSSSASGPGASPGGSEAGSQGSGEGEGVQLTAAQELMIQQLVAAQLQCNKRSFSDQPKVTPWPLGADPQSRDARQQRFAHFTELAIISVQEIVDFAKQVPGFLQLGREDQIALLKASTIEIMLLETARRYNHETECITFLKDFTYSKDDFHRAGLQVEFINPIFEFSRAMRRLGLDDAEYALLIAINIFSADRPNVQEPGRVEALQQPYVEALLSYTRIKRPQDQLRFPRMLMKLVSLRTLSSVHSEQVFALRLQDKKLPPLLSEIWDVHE

Turning to `O=C(F)C(F)(F)C(F)(F)C(F)(F)C(=O)F`, the result in assay [1], in assay [2], in assay [3], in assay [4], in assay [5] and in assay [6] was inactive. Further, the result in assay [7], in assay [8], in assay [9], in assay [10], in [11] and in assay [12] was inactive. The call in assay [13] was inactive.
The term AC50 denotes the midpoint of the concentration-response curve, whichever way the signal moves. As for `Nc1cc(Cl)c(-c2cc(Cl)c(N)cc2Cl)cc1Cl`, the outcome in assay [1], in assay [2], in assay [4], in assay [5], in assay [14] and in [15] was inactive. The compound was called inactive in [17], in assay [10], in assay [12] and in assay [13]. The AC50 is 2.96 µM (active) in assay [3] and 11.1 µM (active) in [16].
For the compound `Oc1cccc2c(O)cccc12`, the call in assay [1], in assay [2], in assay [3], in [4], in [7] and in [14] was inactive. Moreover, the compound was called inactive in assay [15], in [18], in [17], in [9], in [10] and in assay [12]. Besides, the compound was classed as inactive in assay [13]. Moreover, in [5], the AC50 is 11.1 µM (active).
For the compound `FC(F)(F)N1C(F)(F)C(F)(F)OC(F)(F)C1(F)F`, the outcome in [1], in assay [2], in assay [3], in assay [4], in assay [5] and in [7] was inactive. The compound was classed as inactive in [15], in [16], in assay [17], in assay [8], in [9] and in assay [10]. The call in assay [12] and in [13] was inactive.
Regarding `CCCCCCCCCCCCCCCC(=O)OC`, the call in assay [1], in assay [2], in assay [3], in [4], in [5] and in assay [6] was inactive. In addition, the call in [7], in assay [17], in assay [8], in [10], in assay [12] and in assay [13] was inactive.
Take `CCCCCCCCC(C)=O`: the result in assay [1], in assay [2], in assay [3], in assay [4], in [5] and in assay [6] was inactive. Further, the result in assay [15], in assay [16], in assay [18], in [17], in [12] and in assay [13] was inactive.
As to `O=C1OC(=O)c2cc(-c3ccc4c(c3)C(=O)OC4=O)ccc21`, the compound was classed as inactive in assay [1], in [2], in assay [3], in assay [4], in [5] and in [6]. Besides, the compound was classed as inactive in [19], in [7], in assay [16], in assay [10], in [11] and in [12]. Further, the result in assay [13] was inactive.
For the compound `CCCCCc1ccc(O)cc1`, the result in [1], in assay [2], in assay [3], in assay [4], in [16] and in assay [8] was inactive. Moreover, the outcome in [9], in [11], in [12] and in [13] was inactive. Besides, in [5], the AC50 is 1.6 µM (active).
For `CCN(CC)CC`, the outcome in [1], in assay [2], in assay [3], in assay [4], in assay [5] and in assay [6] was inactive. Moreover, the compound was classed as inactive in assay [19], in assay [7], in assay [15], in [16], in assay [18] and in assay [9]. Also, the compound was classed as inactive in assay [10], in [11], in assay [12] and in assay [13].
